In PubChem BioAssay (Tox21) one finds Potency data, which are given here for eight molecules.

A short description of assay [1]: Nuclear factor erythroid 2-related factor 2/antioxidant responsive element (Nrf2/ARE) small molecule agonists: qHTS cell viability counter screen in human keratinocytes (AID 1919968; active means well fitted curve in the direction sought with a large enough effect in the repeat runs; an effect the other way counts as inactive or inconclusive; further: nearly all actives have a fitted effect of over 55% in size). The essentials: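 Seed 1,500 KeratinoSens cells per well, then incubate 5 h at 37 C/5% CO2. Add compounds in DMSO and incubate 23 h. Add CellTiter-Fluor, wait 1 h and read fluorescence.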
(qHTS replaces the single test concentration by a dilution series.)

A short description of assay [2]: Nuclear factor erythroid 2-related factor 2/antioxidant responsive element (Nrf2/ARE) small molecule agonists: luciferase reporter gene qHTS assay in human keratinocytes (AID 1919969). Further: nearly all actives have a fitted effect of over 35% in size. A general note: A reporter such as luciferase makes a cellular process visible.
For assay [3], the target named is Gonadotropin-releasing hormone receptor (Homo sapiens) (UniProt P30968). Briefly: Human gonadotropin-releasing hormone receptor (GnRHR) small molecule agonists, calcium flux assay in GnRHR-HEK293 cells (AID 1920063). Further: nearly all actives have a fitted effect of over 35% in size. A digest of the protocol:
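Cells: HEK293 stably expressing human GnRHR. Steps: overnight (18 h) culture, 1 h calcium dye loading at 37 C, compound addition, kinetic fluorescence read at 480/540 nm. Each compound tested at 15 concentrations in triplicate.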
In general terms: Calcium assays in cells follow changes in intracellular calcium, usually with a dye or a luminescent sensor.

Assay [4] addresses KiSS-1 receptor (Homo sapiens) (UniProt Q969F8). The assay is described as follows: Human kisspeptin (KISS1R) small molecule agonists, calcium flux assay in KISS1R-HEK293 cells (AID 1920064; active means well fitted curve in the direction sought with a large enough effect in the repeat runs; an effect the other way counts as inactive or inconclusive). The essentials: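 Cells plated and incubated 18 h; dye added, 1 h at 37 C; compounds in DMSO pinned in; signal read at 480/540 nm every second for 3 min. Each compound tested at 15 concentrations in triplicate.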

Assay [5] in a line: G protein-coupled receptor (GPCR) small molecule agonists, calcium flux assay: HEK293 wild type cell line counter screen (AID 1920065). The essentials:
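Counter-screen of the Tox21 10K library for non-specific calcium release: dye-loaded cells received compounds in DMSO and were monitored by kinetic fluorescence (480/540 nm, 3 min). Fifteen concentrations, run in triplicate.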

The nature of assay [6]: p53 small molecule agonists, cell-based qHTS assay with human liver microsomes: qHTS cell viability counter screen (AID 1963579). Further: nearly all actives have a fitted effect of over 45% in size. A digest of the protocol: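 Metabolic activation used human liver microsomes and NADPH, both 0.5 mg/mL final, over 16 hours at 37 C on p53RE-bla cells (4,000/well). Cytotoxicity measured by CellTiter-Glo luminescence, 30 min at room temperature.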

Assay [7] in a line: p53 small molecule agonists, cell-based qHTS assay (AID 1963582; active means well fitted activation curve with a large enough effect in the signal ratio in the repeat runs, not every such curve was filed as active; the % refers to the signal ratio; further: potency means the concentration at half of the fitted maximal effect). The essentials: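 Quantitative HTS in p53RE-bla cells: after a 5 h settling period, compounds delivered in DMSO were left on cells for 16 h at 37 C, and reporter induction was measured as fluorescence following 2 h substrate loading.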
A short description of assay [8]: cAMP Responsive Elements (CRE) small molecule agonists, cell-based qHTS assay (AID 1963590). The essentials:
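Agonist mode qHTS in CRE-bla HEK 293T cells: compounds dosed from DMSO for 3 h at 37 C/5% CO2, followed by LiveBLAzer B/G FRET substrate for 2 h at room temperature.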

The nature of assay [9]: cAMP Responsive Elements (CRE) small molecule antagonists, cell-based qHTS assay (AID 1963591; active means well fitted inhibition curve with a large enough effect in the signal ratio in the repeat runs, not every such curve was filed as active; the % refers to the signal ratio). The essentials: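 Antagonist mode: test compounds are co-incubated with the adenylyl cyclase activator NKH477 (0.25 uM final) on CRE-bla HEK293T cells for 3 h at 37 °C, followed by LiveBLAzer substrate loading.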
The target of assay [10] is Beta-2 adrenergic receptor (Homo sapiens) (UniProt P07550). Briefly: Adrenergic beta2 receptor (ADRB2) small molecule antagonists, cell-based qHTS assay (AID 1963592). Further: series mostly up to about 92 µM; nearly all actives have a fitted effect of over 50% in size. The essentials: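 Cells (CHO, stable ADRB2 overexpression) incubated 18-20hr at 37C; compounds added from DMSO; agonist mix (1nM isoproterenol, 100uM IBMX, 25uM Ro-20-1724) added; 0.5hr RT; d2-cAMP and anti-cAMP-cryptate added; 1hr RT; 665/615 nm read.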

The target is the same in assay [11]. The assay is described as follows: Adrenergic beta2 receptor (ADRB2) small molecule agonists, cell-based qHTS assay (AID 1963593).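 Further: CHO cells stably overexpressing human ADRB2.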 The essentials:
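CHO cells stably over-expressing ADRB2 were plated overnight at 37C, then dosed with compounds plus a stimulation mix containing 100uM IBMX and 25uM Ro-20-1724 for 0.5hr at room temperature. cAMP was measured by HTRF competition, 1hr.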

Assay [12] has as its target D(2) dopamine receptor (Homo sapiens) (UniProt P14416). Briefly: Dopamine D2 receptor (DRD2) small molecule agonists, cell-based qHTS assay (AID 1963594). Further: nearly all actives have a fitted effect of over 35% in size. A digest of the protocol: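 HEK293 cells stably expressing DRD2 were cultured 24 h at 37 C, then given Ro20-1724 (0.1 mM final) and compounds for 10 min at room temperature. NKH477 (200nM) was then added for 30 min. cAMP was read by HTRF.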

For assay [13] the target is unchanged. The assay is described as follows: Dopamine D2 receptor (DRD2) small molecule antagonists, cell-based qHTS assay (AID 1963595; active means well fitted inhibition curve with a large enough effect in the signal ratio in the repeat runs, with a control signal flat; the % refers to the signal ratio). A digest of the protocol: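 DRD2-HEK293; 0.1 mM Ro20-1724; cpd 10 min RT; NKH477 200 nM + quinpirole 12 nM, 30 min RT; HTRF cAMP (cAMP-d2/anti-cAMP cryptate), 665/620 nm ratio after 1 h.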
Assay [14] is described as follows: p53 small molecule agonists, cell-based qHTS assay with rat liver microsomes: qHTS cell viability counter screen (AID 1963580). Further: nearly all actives have a fitted effect of over 45% in size. A digest of the protocol: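 p53RE-bla HCT-116 cells (4,000/well) rested 5 h at 37 C, then given Tox21 compounds in DMSO with rat liver microsomes (0.5 mg/mL final) plus NADPH (0.5 mg/mL final) for 16 h at 37 C. Viability read by CellTiter-Glo luminescence after 30 min at room temperature.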

The nature of assay [15]: p53 small molecule agonists, cell-based qHTS assay: qHTS cell viability counter screen (AID 1963581). Further: nearly all actives have a fitted effect of over 45% in size. A digest of the protocol: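 Cells: HCT-116 with p53 response element-driven beta-lactamase. Treatment: 16 h, 37 C, compounds in DMSO. Read: CellTiter-Glo luminescence after 30 min RT.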
The nature of assay [16]: p53 small molecule agonists, cell-based qHTS assay with human liver microsomes (AID 1963577).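 Further: p53 response element beta-lactamase reporter cells with liver microsomes plus NADPH.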 A digest of the protocol: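 With metabolic activation: human liver microsomes (0.5 mg/mL final) plus NADPH (0.5 mg/mL final) added alongside compounds to p53RE-bla cells; 16 h 37 C exposure; beta-lactamase read by LiveBLAzer fluorescence.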
Assay [17] deals with 5-hydroxytryptamine receptor 2A (Homo sapiens) (UniProt P28223). Briefly: 5-hydroxytryptamine receptor 2A (HTR2A) small molecule antagonists, cell-based qHTS assay (AID 1963586). Further: nearly all actives have a fitted effect of over 45% in size. A digest of the protocol:
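Antagonist-mode intracellular calcium assay: DOI (4 nM) added after 5 min compound pre-incubation at room temperature to dye-loaded HTR2A-CHO cells. Fluorescence followed for 3 min, sampled every second.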

Assay [18] has the same target. The assay is described as follows: 5-hydroxytryptamine receptor 2A (HTR2A) small molecule agonists, cell-based qHTS assay (AID 1963587). Further: nearly all actives have a fitted effect of over 30% in size. The essentials:
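HTR2A-CHO cells, plated 18 h at 37 C/5% CO2, dye-loaded 1 h at 37 C; compounds in DMSO added by pin tool (agonist mode). Intracellular calcium flux read as kinetic fluorescence on FDSS over 2 min at 1 s intervals.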

The target of assay [19] is Muscarinic acetylcholine receptor M1 (Homo sapiens) (UniProt P11229). The assay is described as follows: Cholinergic receptor muscarinic 1 (CHRM1) small molecule antagonists, cell-based qHTS assay (AID 1963588). Further: nearly all actives have a fitted effect of over 40% in size. Further: potency means the concentration at half of the fitted maximal effect. The essentials:
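CHRM1-CHO calcium-flux assay, antagonist mode. Cells were seeded 18 h, dye-loaded 1 h at 37 C and given compound for 5 min at RT, then acetylcholine was added at 50nM. FDSS fluorescence was read 3 min; 15 concentrations, three runs.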

The target is the same in assay [20]. Briefly: Cholinergic receptor muscarinic 1 (CHRM1) small molecule agonists, cell-based qHTS assay (AID 1963589). Further: nearly all actives have a fitted effect of over 35% in size. A digest of the protocol: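 Agonist-mode qHTS in CHO cells stably carrying human muscarinic M1. Intracellular calcium is tracked by fluorescence every second after compound transfer; each compound runs at 15 concentrations in three independent runs.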

Values joined by “and” are separate entries in the source; they are usually repeats but may differ in a detail not shown here. Equal values may be shown once. Results filed as inconclusive are left out. Active and inactive are the calls of the source. Unless noted, the call rests on the fitted dose curve.

D(2) dopamine receptor (Homo sapiens), sequence (P14416 whole entry, looked up): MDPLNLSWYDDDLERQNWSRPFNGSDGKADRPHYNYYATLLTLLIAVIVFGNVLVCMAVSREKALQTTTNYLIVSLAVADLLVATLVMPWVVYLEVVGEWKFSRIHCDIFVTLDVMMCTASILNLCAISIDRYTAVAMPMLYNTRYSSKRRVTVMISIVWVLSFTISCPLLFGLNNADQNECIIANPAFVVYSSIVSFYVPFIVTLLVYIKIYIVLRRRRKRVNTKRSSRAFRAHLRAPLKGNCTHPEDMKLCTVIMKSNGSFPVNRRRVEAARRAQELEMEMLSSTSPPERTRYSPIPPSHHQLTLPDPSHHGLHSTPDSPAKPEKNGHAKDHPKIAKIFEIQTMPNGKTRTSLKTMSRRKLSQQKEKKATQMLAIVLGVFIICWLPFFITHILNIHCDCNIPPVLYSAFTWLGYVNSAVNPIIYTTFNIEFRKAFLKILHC
Beta-2 adrenergic receptor (Homo sapiens), sequence (P07550 whole entry, looked up): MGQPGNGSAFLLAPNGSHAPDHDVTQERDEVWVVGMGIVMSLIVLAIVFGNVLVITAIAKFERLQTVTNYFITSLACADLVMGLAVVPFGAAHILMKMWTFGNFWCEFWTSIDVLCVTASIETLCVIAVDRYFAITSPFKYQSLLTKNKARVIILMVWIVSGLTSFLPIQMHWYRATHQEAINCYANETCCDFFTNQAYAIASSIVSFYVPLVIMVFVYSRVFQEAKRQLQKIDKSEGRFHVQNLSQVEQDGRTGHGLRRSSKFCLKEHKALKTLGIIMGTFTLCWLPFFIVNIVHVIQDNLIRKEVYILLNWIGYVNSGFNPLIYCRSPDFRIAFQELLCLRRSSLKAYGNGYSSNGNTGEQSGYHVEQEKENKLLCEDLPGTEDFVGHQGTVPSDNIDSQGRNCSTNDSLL
KiSS-1 receptor (Homo sapiens), sequence (Q969F8 whole entry, looked up): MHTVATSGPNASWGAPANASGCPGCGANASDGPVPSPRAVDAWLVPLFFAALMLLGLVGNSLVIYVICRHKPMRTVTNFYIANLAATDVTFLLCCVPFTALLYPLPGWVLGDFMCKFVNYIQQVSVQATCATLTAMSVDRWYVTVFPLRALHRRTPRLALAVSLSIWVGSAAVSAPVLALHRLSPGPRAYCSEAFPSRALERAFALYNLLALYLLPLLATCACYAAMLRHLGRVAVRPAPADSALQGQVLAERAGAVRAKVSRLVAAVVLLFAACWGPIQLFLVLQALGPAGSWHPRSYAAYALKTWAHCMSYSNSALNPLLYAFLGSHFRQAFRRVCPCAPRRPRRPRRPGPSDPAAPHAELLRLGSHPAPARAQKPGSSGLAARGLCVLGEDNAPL
Muscarinic acetylcholine receptor M1 (Homo sapiens), sequence (P11229 whole entry, looked up): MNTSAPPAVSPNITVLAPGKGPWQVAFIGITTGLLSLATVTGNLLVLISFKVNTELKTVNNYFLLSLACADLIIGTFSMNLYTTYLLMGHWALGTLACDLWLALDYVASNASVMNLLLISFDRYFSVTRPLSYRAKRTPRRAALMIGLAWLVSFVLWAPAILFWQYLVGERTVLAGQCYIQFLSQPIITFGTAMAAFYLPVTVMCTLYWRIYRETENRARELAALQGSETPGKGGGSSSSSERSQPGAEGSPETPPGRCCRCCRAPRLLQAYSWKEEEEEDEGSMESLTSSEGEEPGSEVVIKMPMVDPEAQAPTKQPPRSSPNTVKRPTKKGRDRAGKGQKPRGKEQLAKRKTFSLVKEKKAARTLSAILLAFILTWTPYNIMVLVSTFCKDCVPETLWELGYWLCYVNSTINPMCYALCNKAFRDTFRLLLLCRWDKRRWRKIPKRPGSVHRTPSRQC
Gonadotropin-releasing hormone receptor (Homo sapiens), sequence (P30968 whole entry, looked up): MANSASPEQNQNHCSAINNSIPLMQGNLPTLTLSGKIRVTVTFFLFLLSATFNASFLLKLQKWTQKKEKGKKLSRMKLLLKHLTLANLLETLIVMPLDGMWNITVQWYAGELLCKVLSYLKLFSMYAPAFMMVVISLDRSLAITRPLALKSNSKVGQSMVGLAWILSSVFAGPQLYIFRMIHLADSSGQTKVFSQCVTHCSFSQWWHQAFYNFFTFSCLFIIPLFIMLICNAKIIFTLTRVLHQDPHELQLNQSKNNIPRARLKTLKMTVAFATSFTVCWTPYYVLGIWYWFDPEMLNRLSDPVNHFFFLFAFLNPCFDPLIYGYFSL
5-hydroxytryptamine receptor 2A (Homo sapiens), sequence (P28223 whole entry, looked up): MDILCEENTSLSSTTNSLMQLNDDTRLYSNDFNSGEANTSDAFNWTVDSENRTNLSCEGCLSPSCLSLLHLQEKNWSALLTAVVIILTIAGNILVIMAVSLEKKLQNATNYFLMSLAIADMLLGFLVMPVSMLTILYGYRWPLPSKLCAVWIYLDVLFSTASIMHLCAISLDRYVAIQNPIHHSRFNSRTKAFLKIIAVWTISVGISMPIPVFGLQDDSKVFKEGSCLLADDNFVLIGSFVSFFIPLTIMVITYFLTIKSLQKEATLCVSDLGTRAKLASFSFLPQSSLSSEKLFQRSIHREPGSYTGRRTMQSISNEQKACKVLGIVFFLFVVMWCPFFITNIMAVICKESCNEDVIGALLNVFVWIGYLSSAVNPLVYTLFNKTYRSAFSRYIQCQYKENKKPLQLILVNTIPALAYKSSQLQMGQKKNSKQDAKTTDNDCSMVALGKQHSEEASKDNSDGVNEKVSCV

As to `O=c1ccc2ccccc2o1`, the Potency result in assay [1], in assay [2], in assay [3], in assay [4], in assay [5] and in [6] was “inactive” each time. Moreover, the Potency result in assay [7], in assay [8], in assay [9], in [10], in [11] and in [12] was “inactive” in each case. In addition, the Potency result in [13] was “inactive”.

On to `COc1ccccc1OCC(O)CO` (configuration not stated), for which the Potency result in [1], in assay [2], in assay [3], in assay [4], in assay [5] and in assay [6] was “inactive” in each case. Moreover, the Potency entry in [14], in assay [15], in [7], in assay [8], in [9] and in assay [10] was “inactive” in each case. Further, the Potency result in assay [11], in [12] and in [13] was “inactive” throughout.

As for `Nc1ccc2c(O)cc(S(=O)(=O)O)cc2c1`, the Potency entry in [1], in assay [2], in assay [3], in [4], in assay [5] and in assay [16] was “inactive” throughout. For the same molecule, the Potency entry in [14], in assay [15], in [17], in assay [18], in assay [19] and in [20] was “inactive” in each case. For the same molecule, the Potency entry in [8], in [12] and in assay [13] was “inactive” throughout. Besides, in assay [7], the Potency is 12.9 µM (active) and 16.2 µM (active).

Regarding `Cc1ccc(N)c(S(=O)(=O)O)c1`, the Potency entry in assay [1], in [2], in [3], in [4], in assay [5] and in assay [6] was “inactive” in each case. In addition, the Potency result in assay [14], in assay [15], in [7], in [17], in assay [18] and in [19] was “inactive” in each case. The Potency entry in assay [20], in assay [8], in [9], in assay [10], in assay [12] and in [13] was “inactive” each time.

As for `CCCCCCCCCCCC(=O)OC`, the Potency entry in [1], in assay [2], in assay [3], in assay [4], in assay [5] and in assay [16] was “inactive” in each case. The Potency entry in [6], in [14], in assay [15], in assay [7], in [18] and in [19] was “inactive” each time. For the same molecule, the Potency result in assay [20], in assay [8], in assay [9], in [10], in assay [11] and in assay [12] was “inactive” in each case. Also, in assay [13], the Potency entry was “inactive”.

As for `CN(C)CCOC(C)(c1ccccc1)c1ccccn1` (configuration not stated), the Potency result in [1], in assay [2], in assay [3], in assay [4], in [5] and in assay [16] was “inactive” in each case. Further, the Potency result in assay [6], in assay [14], in assay [15], in [7], in assay [17] and in assay [18] was “inactive” in each case. For the same molecule, the Potency entry in [20], in assay [9], in assay [10], in assay [11], in assay [12] and in [13] was “inactive” throughout. The Potency in assay [19] was 18.8 µM (active) and 4.1 µM (active).

For `C=C(CC(=O)O)C(=O)O`, the Potency entry in assay [1], in assay [2], in assay [3], in assay [4], in assay [5] and in [6] was “inactive” in each case. Further, the Potency result in assay [14], in [15], in assay [7], in assay [17], in assay [18] and in assay [19] was “inactive” in each case. In addition, the Potency result in assay [20], in assay [8], in assay [9], in assay [10], in assay [11] and in assay [12] was “inactive” in each case. For the same molecule, the Potency result in assay [13] was “inactive”.

As for `CCCCCCCCCCCCCC(=O)O`, the Potency entry in [1], in assay [2], in assay [3], in [4], in [5] and in [6] was “inactive” throughout. For the same molecule, the Potency entry in [14], in assay [15], in assay [17], in assay [18], in assay [19] and in assay [20] was “inactive” each time. For the same molecule, the Potency entry in assay [8], in assay [9], in assay [10], in assay [11], in assay [12] and in assay [13] was “inactive” each time.
